Screening results deposited in PubChem BioAssay by National Center for Advancing Translational Sciences (NCATS).
The sample as a whole holds a higher share of hits than the screen did.
NPSR antag – blocks cAMP signaling of the human neuropeptide S receptor. Potency, µM (series often up to 38.3 µM), inactives show at the highest dose activity change, negative = inhibition, most hits filed as inhibitors. AID 1461. actives 1% (n = 220,000). CHO-NPSR cells, cAMP TR-FRET, antagonist mode. Q6W5P4; note: nearly all actives have a fitted effect of over 50% in size
Target sequence (Q6W5P4 whole entry, looked up): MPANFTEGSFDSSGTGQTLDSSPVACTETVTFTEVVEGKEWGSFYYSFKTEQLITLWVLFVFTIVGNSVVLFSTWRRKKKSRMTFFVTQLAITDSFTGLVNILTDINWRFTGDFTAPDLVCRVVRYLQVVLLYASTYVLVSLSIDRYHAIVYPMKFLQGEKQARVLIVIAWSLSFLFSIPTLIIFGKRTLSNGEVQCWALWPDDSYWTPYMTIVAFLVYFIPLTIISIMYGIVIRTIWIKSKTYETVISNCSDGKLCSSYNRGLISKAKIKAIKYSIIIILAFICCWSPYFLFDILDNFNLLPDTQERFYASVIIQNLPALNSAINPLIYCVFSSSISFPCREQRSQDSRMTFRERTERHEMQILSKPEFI
IMPase Li inh – membrane-permeable IMPase blocker, potentiated with lithium. actives 0.35% (n = 210,000). CHO-M1 cells, IP1 TR-FRET (IP-One), carbachol + lithium. Potency, µM (doses to about 59.4 µM), for the others: at the top dose activity, negative = IMPase inhibition, usual class: inhibitors. AID 1457;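 note: IP1 builds up when IMPase is blocked and the TR-FRET signal falls; plate controls were basal vehicle for no effect and high inhibitor control for full effect; nearly all actives have a fitted effect of over 50% in size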
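Steps: plate 2000 CHO-M1 cells per well and culture 16–30 h; add compound and lithium; incubate 30 min, 37C; add d2-IP1 tracer and Eu cryptate anti-IP1 antibody in lysis buffer; read after 10 min at room temperature.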
ERK EGF inh – EGF-driven ERK pathway inhibition; HEK293-V1b, EGF-stimulated phospho-ERK AlphaScreen; Potency, µM (series often up to 11.5 µM), for inactives: at the top dose activity change, negative = inhibition, usual class: inhibitors; actives 0.41% (n = 130,000);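 note: plate controls were stimulated vehicle wells for no effect and unstimulated vehicle basal for full effect; nearly all actives have a fitted effect of over 55% in size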
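Homogeneous cell-based phospho-ERK assay: HEK293/V1b cells in 1% FBS, compound 30 min then EGF 5 min, AlphaScreen luminescence. Activity normalized between DMSO and 25 nM EGF controls; AC50 from Hill modelling.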
Active calls of the source: *; [ ] = dose if it differs, or a comment. Calls come from the whole dose curve; as a rule, active = well fitted curve in the direction sought with a large enough effect; inconclusive = small, poorly fitted or top-dose-only effect, or another doubt; inactive = no such curve, though single readings can be large; an effect the other way counts as inactive or inconclusive. Unless noted, % is set by controls: 0 for no effect and ±100 for the full control effect; potency is the fitted concentration of half-maximal effect.

What do the screens show for `O=C(COc1ccc(/C=N/NC(=O)c2cc3ccccc3o2)cc1Cl)Nc1ccccc1`?
NPSR antag: 4µM*; IMPase Li inh: 2%

How did C/C(N=NC(=[SH+])SCc1ccccc1)=C1\C=CC=CN1.[Cl][Cu] do in these assays?
IMPase Li inh: 2%

How did Cc1cc(NC(=O)CSc2ccc(-c3nc4cc(C)c(C)cc4[nH]3)cn2)no1 do in these assays?
NPSR antag: inconclusive; IMPase Li inh: 11µM*

Results for C/C=C1\C(=O)CC2C3CCC4=CC(=O)CC[C@]4(C)C3CC[C@]12C (stereo partly drawn) ?
NPSR antag: inconclusive; IMPase Li inh: 19%; ERK EGF inh: 3%

Results for Cc1ccc(C(C)C)c(OCc2ccc(C(=O)N/N=C/c3ccc(O)c(O)c3)cc2)c1 ?
NPSR antag: -36%; IMPase Li inh: -7%; ERK EGF inh: 3%

How did COc1ccc(-c2nc3cnc(Oc4cccc(Cl)c4)nc3n(C[C@H]3CCCO3)c2=O)cc1 do in these assays?
IMPase Li inh: -8%

How did CCc1cc2ccc(OC)cc2nc1SCC(=O)NNC(C)=O do in these assays?
NPSR antag: 8%; IMPase Li inh: -1%; ERK EGF inh: 2%

Results for COCCn1c(=O)c(-c2cccs2)nc2cnc(N3CCOCC3)nc21 ?
IMPase Li inh: 11µM*

How did COc1ccc(-c2nnc3sc(CN4C(=O)c5ccccc5C4=O)nn23)cc1 do in these assays?
NPSR antag: -7%[46.1 µM]; IMPase Li inh: inconclusive

How did CCn1cc(C(=O)O)c(=O)c2cc(OC)ccc21 do in these assays?
NPSR antag: 4%[46.1 µM]; IMPase Li inh: -16%[38.3 µM]

How did Fc1ccc(C(OCCCc2cnc[nH]2)c2ccc(F)cc2)cc1 do in these assays?
NPSR antag: -11%[46.1 µM]; IMPase Li inh: 32%; ERK EGF inh: 8%

What do the screens show for `Cc1cc(SCC(=O)Nc2ncc(Cl)cc2Cl)nc2ccccc12`?
NPSR antag: 9%[46.1 µM]; IMPase Li inh: -23%; ERK EGF inh: -7%

Results for CC(=O)c1ccc(NC(=O)C(C)N2CCN(C/C=C/c3ccccc3)CC2)cc1 (stereo not drawn) ?
NPSR antag: -14%; IMPase Li inh: 5%; ERK EGF inh: -4%

What do the screens show for `N#Cc1cccc(-c2nccc(NCc3cccnc3)n2)c1`?
IMPase Li inh: 30%

How did COc1ccc(NC(=O)/C(Cl)=C(/Cl)S(=O)Cc2ccccc2Cl)cn1 (stereo not drawn) do in these assays?
NPSR antag: 5µM*; IMPase Li inh: 34%; ERK EGF inh: inconclusive

What do the screens show for `OC[C@@H]1[C@@H](c2ccc(Cl)cc2)C(c2ccccc2)=NN1c1ccccc1`?
IMPase Li inh: 22µM*

What do the screens show for `CCc1ccc(/C=C/C(=O)c2cc(Br)ccc(=O)c2O)cc1`?
NPSR antag: -25%[46.1 µM]; IMPase Li inh: 11%[38.3 µM]

What do the screens show for `COc1ccc2oc(-c3ccccc3)c(C(N)=O)c2c1`?
NPSR antag: 6%[46.1 µM]; IMPase Li inh: 11µM*

How did CCc1nc(SCC(=O)NCCc2ccccc2)c2oc3ccccc3c2n1 do in these assays?
NPSR antag: -28%[46.1 µM]; IMPase Li inh: 1%[38.3 µM]

Results for O=C(NCc1cccnc1)/C(=C\c1ccc(-c2ccc(Br)cc2)o1)S(=O)(=O)c1ccccc1 ?
NPSR antag: -51%; IMPase Li inh: 16%; ERK EGF inh: -6%

How did COC(=O)c1cc(=O)n(CCc2ccccc2)c(=Nc2ccc(F)cc2)s1 do in these assays?
NPSR antag: 10µM*; IMPase Li inh: 40%[38.3 µM]

What do the screens show for `CC(C)c1cc(/C=C(\C#N)C(=O)NCCCc2ccccc2)cc(C(C)C)c1O`?
IMPase Li inh: -12%

What do the screens show for `O=C(O)c1cc(=O)c2ccc(Cl)cc2[nH]1`?
NPSR antag: -13%[46.1 µM]; IMPase Li inh: 25%; ERK EGF inh: 8%

What do the screens show for `COc1ccc(-c2coc3c(OC)c(OC)cc(O)c3c2=O)cc1`?
IMPase Li inh: 19%; ERK EGF inh: 10%

Results for CCOC(=O)C1=C(C)c2ccccc2OC1(C(=O)OCC)C(C)C (stereo not drawn) ?
IMPase Li inh: 11%

What do the screens show for `C[C@H]1Cc2c(COc3ccccc3)nc3c(c2CO1)CN(C(=O)c1ccco1)CC3`?
IMPase Li inh: 12%

Results for O=C(Nc1ccccc1)N1CCCC2(CCN(C(=O)c3cc(C(F)(F)F)cc(C(F)(F)F)c3)CC2)C1 ?
IMPase Li inh: 4%; ERK EGF inh: -4%

How did COc1ccccc1CNCCCCCCNCCCCCCCCNCCCCCCNCc1ccccc1OC do in these assays?
NPSR antag: 13µM*; IMPase Li inh: 11%; ERK EGF inh: 3%
